# Assays:
# Experiment in all cases: DAPPL (digital affinity profiling via proximity ligation, sequencing); 10 mM Tris-HCl pH 7.5, 50 mM NaCl, 1 mM DTT, 4% glycerol, room temperature, 30 min; GST-TFs on glutathione beads, 16-mer random dsDNA library, 0.1% formaldehyde crosslink after washing; high values mean tight binding
# [1] = molecular target: T1, FLI1 (Homo sapiens, UniProt Q01543 1-452); conditions: protein: recombinant; tags: N-terminal GST; dsDNA, one strand shown
# T1 sequence: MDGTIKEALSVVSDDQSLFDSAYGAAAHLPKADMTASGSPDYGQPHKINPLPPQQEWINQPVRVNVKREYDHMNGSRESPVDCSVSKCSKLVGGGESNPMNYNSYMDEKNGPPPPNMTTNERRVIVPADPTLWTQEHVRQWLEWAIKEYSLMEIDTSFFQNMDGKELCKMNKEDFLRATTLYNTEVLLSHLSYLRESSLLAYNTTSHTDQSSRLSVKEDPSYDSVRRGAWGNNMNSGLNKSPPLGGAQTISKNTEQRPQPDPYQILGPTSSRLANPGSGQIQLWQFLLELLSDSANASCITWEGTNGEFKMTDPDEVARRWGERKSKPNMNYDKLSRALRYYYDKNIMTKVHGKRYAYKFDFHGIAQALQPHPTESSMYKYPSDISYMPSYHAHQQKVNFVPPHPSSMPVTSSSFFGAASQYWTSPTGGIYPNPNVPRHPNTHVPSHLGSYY
# Method in brief: (§1)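 Pools of DNA-barcoded human transcription factors, expressed in yeast as GST fusions on glutathione beads and combined with a tag-only sample, were incubated with 200 nmole of a 16-mer random double-stranded DNA library. Incubation took 30 min at room temperature in Tris/NaCl/DTT/glycerol buffer and was followed by washing, 0.1% formaldehyde crosslinking, proximity ligation (BsaI/T4 ligase, 1 h, 37 °C), PCR amplification and sequencing on an Illumina NextSeq500. Binding signal is the ratio of a hexamer's read frequency for a factor to its frequency for the tag-only sample.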
# [2] = molecular target: T2, ELK1 (Homo sapiens, UniProt P19419 1-428); conditions: protein: recombinant; tags: N-terminal GST; dsDNA, one strand shown
# T2 sequence: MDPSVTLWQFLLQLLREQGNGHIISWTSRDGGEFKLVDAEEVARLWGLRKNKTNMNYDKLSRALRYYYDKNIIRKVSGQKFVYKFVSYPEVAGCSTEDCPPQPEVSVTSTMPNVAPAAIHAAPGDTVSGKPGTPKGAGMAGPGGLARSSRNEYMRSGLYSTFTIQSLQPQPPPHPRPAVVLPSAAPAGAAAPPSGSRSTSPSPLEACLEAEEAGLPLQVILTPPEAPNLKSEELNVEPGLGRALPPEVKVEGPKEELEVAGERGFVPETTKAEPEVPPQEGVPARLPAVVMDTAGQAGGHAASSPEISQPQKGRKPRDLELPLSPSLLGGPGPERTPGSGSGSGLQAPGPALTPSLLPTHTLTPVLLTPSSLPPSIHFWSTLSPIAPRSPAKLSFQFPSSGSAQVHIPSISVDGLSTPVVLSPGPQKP
# Method in brief: as §1
# [3] = molecular target: T3, GABPA (Homo sapiens, UniProt Q06546 1-454); conditions: protein: recombinant; tags: N-terminal GST; dsDNA, one strand shown
# T3 sequence: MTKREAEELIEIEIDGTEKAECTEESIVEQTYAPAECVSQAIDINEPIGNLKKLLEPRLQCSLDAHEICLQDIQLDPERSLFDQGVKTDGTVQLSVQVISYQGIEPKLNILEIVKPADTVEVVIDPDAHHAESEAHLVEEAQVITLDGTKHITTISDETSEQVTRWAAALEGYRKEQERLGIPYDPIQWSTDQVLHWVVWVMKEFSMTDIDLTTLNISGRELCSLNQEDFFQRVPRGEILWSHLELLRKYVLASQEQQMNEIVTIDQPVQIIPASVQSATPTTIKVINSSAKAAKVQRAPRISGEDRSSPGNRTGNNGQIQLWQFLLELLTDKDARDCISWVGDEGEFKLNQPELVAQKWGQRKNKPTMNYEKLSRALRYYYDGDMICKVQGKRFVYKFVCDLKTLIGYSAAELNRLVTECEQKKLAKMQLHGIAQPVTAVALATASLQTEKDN
# Method in brief: as §1
# [4] = molecular target: T4, ERG (Homo sapiens, UniProt P11308 1-479); conditions: protein: recombinant; tags: N-terminal GST; dsDNA, one strand shown
# T4 sequence: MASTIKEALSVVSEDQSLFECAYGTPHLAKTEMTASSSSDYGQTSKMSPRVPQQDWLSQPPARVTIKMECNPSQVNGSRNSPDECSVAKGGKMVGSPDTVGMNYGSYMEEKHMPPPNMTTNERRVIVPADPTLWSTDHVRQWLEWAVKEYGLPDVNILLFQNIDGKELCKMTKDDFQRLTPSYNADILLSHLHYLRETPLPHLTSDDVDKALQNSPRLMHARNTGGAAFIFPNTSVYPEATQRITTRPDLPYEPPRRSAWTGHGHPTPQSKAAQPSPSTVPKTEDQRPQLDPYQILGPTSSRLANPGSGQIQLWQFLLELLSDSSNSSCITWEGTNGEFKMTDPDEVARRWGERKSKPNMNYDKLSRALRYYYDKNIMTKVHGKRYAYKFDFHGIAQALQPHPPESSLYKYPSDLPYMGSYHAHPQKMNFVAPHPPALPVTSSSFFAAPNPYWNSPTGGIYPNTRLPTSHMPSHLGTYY
# Method in brief: as §1
# [5] = molecular target: ELF1 (Homo sapiens, UniProt P32519 1-619); conditions: protein: recombinant; tags: N-terminal GST; dsDNA, one strand shown
# Method in brief: as §1
# [6] = molecular target: T5, EHF (Homo sapiens, UniProt Q9NZC4 1-300); conditions: protein: recombinant; tags: N-terminal GST; dsDNA, one strand shown
# T5 sequence: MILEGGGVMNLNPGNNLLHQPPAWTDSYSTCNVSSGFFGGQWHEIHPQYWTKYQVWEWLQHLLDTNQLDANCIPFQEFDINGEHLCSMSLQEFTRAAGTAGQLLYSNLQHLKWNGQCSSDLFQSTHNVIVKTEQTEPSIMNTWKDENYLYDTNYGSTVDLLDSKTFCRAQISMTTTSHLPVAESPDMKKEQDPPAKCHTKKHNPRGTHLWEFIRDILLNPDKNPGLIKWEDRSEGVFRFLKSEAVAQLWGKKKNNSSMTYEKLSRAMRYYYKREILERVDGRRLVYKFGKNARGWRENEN
# Method in brief: as §1
# [7] = molecular target: SPI1 (Homo sapiens, UniProt P17947 1-270); conditions: protein: recombinant; tags: N-terminal GST; dsDNA, one strand shown
# Method in brief: as §1
# [8] = molecular target: SPIB (Homo sapiens, UniProt Q01892 1-262); conditions: protein: recombinant; tags: N-terminal GST; dsDNA, one strand shown
# Method in brief: as §1
# [9] = molecular target: T6, ELK3 (Homo sapiens, UniProt P41970 1-407); conditions: protein: recombinant; tags: N-terminal GST; dsDNA, one strand shown
# T6 sequence: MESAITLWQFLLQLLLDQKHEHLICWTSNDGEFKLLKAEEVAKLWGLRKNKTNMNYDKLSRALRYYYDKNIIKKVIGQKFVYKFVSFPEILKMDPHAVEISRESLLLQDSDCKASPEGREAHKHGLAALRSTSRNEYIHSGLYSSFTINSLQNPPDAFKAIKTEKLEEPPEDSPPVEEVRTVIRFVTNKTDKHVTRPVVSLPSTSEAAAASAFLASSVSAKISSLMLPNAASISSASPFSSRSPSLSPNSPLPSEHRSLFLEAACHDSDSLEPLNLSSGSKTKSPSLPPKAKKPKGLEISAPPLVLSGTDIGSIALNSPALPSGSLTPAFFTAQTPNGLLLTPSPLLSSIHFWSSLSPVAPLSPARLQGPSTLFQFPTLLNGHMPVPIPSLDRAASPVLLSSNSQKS
# Method in brief: as §1
# [10] = molecular target: T7, FEV (Homo sapiens, UniProt Q99581 1-238); conditions: protein: recombinant; tags: N-terminal GST; dsDNA, one strand shown
# T7 sequence: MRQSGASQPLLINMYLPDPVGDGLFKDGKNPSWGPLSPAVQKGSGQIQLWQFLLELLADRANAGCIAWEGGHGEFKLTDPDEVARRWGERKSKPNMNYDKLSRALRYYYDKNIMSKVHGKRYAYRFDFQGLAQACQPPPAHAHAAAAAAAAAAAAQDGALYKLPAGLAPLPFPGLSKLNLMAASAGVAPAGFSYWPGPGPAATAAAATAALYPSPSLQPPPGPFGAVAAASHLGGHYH
# Method in brief: as §1
# [11] = molecular target: ETV5 (Homo sapiens, UniProt P41161 1-510); conditions: protein: recombinant; tags: N-terminal GST; dsDNA, one strand shown
# Method in brief: as §1
# [12] = molecular target: HSF1 (Homo sapiens, UniProt Q00613 1-529); conditions: protein: recombinant; tags: N-terminal GST; chain copies: 3; dsDNA, one strand shown
# Method in brief: as §1
# [13] = molecular target: T8, SPIC (Homo sapiens, UniProt Q8N5J4 1-248); conditions: protein: recombinant; tags: N-terminal GST; dsDNA, one strand shown
# T8 sequence: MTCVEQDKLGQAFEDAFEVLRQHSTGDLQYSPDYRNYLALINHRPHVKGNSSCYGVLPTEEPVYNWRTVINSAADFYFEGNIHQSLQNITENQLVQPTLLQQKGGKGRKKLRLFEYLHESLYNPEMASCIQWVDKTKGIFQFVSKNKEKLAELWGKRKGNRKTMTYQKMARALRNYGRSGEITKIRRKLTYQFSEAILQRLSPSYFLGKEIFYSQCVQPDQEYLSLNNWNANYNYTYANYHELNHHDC
# Method in brief: as §1
# [14] = molecular target: ELF4 (Homo sapiens, UniProt Q99607 1-663); conditions: protein: recombinant; tags: N-terminal GST; dsDNA, one strand shown
# Method in brief: as §1
# [15] = molecular target: T9, ELK4 (Homo sapiens, UniProt P28324-2 1-405); conditions: protein: recombinant; tags: N-terminal GST; dsDNA, one strand shown
# T9 sequence: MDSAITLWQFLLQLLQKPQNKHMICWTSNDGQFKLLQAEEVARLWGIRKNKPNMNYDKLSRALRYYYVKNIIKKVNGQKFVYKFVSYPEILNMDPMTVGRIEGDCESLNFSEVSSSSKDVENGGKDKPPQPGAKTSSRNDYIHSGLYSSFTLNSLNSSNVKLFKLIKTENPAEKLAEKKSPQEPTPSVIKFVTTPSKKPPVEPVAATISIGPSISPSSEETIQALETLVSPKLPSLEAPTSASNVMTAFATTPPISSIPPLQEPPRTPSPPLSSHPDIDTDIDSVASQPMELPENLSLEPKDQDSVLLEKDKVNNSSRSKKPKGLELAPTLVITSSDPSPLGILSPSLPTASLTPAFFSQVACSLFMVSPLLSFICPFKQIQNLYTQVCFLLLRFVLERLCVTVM
# Method in brief: as §1
# [16] = molecular target: T10, ETV2 (Homo sapiens, UniProt O00321 1-342); conditions: protein: recombinant; tags: N-terminal GST; dsDNA, one strand shown
# T10 sequence: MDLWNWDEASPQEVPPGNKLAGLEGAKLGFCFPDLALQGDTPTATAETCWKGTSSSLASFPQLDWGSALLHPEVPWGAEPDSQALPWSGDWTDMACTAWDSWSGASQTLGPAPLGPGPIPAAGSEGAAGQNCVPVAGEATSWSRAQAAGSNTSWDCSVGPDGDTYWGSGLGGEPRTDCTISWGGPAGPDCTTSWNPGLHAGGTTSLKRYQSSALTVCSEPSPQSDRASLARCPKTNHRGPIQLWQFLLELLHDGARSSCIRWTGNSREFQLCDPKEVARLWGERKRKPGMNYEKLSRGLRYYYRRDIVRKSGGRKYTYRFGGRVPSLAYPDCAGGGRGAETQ
# Method in brief: as §1
# [17] = molecular target: T11, ELF3 (Homo sapiens, UniProt P78545 1-371); conditions: protein: recombinant; tags: N-terminal GST; dsDNA, one strand shown
# T11 sequence: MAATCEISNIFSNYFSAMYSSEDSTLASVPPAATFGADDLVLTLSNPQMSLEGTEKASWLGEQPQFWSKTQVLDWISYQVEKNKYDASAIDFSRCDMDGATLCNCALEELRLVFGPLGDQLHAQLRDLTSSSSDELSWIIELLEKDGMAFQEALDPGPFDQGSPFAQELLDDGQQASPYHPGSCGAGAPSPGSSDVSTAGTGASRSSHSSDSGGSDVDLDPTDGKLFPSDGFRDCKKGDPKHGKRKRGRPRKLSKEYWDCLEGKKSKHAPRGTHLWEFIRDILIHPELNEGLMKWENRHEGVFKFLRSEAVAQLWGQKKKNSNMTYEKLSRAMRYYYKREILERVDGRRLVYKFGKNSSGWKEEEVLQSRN
# Method in brief: as §1
# [18] = molecular target: CRX (Homo sapiens, UniProt O43186 1-299); conditions: protein: recombinant; tags: N-terminal GST; dsDNA, one strand shown
# Method in brief: as §1
# [19] = molecular target: ETV1 (Homo sapiens, UniProt P50549 1-477); conditions: protein: recombinant; tags: N-terminal GST; dsDNA, one strand shown
# Method in brief: as §1
# HSF1, sequence (Q00613 whole entry): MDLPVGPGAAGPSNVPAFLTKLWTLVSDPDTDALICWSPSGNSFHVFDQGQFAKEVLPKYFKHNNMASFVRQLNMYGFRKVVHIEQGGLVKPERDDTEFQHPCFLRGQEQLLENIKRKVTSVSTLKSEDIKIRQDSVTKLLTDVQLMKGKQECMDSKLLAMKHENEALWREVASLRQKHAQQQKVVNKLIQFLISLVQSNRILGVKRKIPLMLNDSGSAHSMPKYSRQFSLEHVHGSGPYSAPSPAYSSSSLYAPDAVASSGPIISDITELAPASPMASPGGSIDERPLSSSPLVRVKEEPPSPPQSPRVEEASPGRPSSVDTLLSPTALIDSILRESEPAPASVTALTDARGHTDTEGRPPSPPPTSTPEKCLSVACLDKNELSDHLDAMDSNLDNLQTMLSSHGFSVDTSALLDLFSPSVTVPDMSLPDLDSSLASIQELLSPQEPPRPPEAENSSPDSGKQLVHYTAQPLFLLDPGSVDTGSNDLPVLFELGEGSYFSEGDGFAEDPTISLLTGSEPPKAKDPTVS
# ETV5, sequence (P41161 whole entry): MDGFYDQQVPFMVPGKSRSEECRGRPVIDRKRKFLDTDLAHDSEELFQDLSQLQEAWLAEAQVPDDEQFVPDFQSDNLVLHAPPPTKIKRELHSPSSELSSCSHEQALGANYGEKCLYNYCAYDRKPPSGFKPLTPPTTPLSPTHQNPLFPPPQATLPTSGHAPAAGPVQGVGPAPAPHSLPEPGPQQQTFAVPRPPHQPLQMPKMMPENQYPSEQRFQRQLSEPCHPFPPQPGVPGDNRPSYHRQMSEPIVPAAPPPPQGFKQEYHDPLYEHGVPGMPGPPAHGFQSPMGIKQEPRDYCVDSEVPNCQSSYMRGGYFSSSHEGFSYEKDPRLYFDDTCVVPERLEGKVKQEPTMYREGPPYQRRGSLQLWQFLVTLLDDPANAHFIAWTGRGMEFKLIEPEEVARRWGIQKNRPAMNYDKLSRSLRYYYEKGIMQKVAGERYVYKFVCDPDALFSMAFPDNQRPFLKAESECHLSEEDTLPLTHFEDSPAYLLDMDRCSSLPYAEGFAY
# ELF1, sequence (P32519 whole entry): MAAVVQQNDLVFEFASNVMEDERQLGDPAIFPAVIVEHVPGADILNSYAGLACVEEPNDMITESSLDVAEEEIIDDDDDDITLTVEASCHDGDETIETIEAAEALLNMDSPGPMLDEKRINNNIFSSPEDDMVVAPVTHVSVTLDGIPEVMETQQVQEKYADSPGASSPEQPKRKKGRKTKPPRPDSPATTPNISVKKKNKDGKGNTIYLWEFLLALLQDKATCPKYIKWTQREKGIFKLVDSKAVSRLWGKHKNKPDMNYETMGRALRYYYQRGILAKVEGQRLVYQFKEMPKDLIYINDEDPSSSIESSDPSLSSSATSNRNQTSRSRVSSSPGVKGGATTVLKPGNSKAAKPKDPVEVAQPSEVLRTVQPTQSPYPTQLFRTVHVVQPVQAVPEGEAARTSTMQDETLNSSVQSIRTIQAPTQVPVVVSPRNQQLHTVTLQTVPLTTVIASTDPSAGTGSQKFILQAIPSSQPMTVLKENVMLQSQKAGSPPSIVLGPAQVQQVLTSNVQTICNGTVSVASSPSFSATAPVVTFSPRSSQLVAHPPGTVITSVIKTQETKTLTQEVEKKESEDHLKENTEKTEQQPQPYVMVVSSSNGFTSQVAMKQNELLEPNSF
# CRX, sequence (O43186 whole entry): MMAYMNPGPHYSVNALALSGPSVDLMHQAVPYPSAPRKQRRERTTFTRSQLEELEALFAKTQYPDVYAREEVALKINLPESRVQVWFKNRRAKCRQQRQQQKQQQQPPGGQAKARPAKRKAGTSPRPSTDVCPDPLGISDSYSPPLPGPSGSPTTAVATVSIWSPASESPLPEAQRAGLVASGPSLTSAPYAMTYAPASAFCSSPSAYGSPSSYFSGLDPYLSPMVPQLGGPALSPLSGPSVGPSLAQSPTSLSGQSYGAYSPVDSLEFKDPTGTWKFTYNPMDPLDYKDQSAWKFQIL
# ELF4, sequence (Q99607 whole entry): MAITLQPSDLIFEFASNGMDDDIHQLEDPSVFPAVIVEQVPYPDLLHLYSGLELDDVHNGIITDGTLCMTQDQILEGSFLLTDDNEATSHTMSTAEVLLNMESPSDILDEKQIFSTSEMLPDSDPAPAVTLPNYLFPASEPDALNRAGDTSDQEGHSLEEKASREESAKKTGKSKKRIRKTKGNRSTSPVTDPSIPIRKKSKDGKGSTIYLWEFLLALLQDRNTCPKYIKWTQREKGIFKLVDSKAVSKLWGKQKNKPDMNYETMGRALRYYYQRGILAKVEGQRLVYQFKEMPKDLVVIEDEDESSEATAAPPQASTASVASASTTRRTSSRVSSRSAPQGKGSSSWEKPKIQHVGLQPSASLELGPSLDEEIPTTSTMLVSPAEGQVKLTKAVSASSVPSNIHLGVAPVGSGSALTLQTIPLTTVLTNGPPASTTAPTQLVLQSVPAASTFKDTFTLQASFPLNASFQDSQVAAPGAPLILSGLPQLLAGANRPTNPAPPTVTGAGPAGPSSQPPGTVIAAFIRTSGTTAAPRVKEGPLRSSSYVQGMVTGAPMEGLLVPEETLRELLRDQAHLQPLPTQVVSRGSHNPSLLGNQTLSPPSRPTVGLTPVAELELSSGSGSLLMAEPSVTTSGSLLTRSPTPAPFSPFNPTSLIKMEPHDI
# ETV1, sequence (P50549 whole entry): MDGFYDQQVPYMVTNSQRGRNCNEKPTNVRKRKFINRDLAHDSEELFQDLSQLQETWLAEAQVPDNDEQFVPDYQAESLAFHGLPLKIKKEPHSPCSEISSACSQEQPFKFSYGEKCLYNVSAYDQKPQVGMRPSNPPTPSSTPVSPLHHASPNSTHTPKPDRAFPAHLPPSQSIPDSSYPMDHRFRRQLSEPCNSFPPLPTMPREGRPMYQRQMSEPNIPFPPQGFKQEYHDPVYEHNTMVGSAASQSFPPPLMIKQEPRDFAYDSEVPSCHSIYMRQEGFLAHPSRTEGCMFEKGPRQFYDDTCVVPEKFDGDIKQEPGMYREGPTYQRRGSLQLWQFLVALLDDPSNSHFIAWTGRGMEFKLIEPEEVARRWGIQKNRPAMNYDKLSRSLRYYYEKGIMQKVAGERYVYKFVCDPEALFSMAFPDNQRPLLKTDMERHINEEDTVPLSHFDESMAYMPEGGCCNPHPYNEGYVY
# SPIB, sequence (Q01892 whole entry): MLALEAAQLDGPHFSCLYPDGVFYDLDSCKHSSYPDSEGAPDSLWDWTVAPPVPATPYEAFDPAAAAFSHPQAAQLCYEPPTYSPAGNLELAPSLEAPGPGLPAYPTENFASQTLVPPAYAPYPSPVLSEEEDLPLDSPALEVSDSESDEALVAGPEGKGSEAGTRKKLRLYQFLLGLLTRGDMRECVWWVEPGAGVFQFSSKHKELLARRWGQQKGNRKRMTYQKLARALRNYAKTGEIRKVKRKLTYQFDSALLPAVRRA
sequence,measurement,setting,value
TGAACA,binding signal,[1],"1.25 fold enrichment (6-mer frequency, TF over GST control)"
same,binding signal,[2],"1.23 fold enrichment (6-mer frequency, TF over GST control)"
same,binding signal,[3],"1.18 fold enrichment (6-mer frequency, TF over GST control)"
same,binding signal,[4],"1.21 fold enrichment (6-mer frequency, TF over GST control)"
same,binding signal,[5],"1.26 fold enrichment (6-mer frequency, TF over GST control)"
same,binding signal,[6],"1.27 fold enrichment (6-mer frequency, TF over GST control)"
same,binding signal,[7],"1.14 fold enrichment (6-mer frequency, TF over GST control)"
same,binding signal,[8],"1.23 fold enrichment (6-mer frequency, TF over GST control)"
same,binding signal,[9],"1.33 fold enrichment (6-mer frequency, TF over GST control)"
same,binding signal,[10],"1.21 fold enrichment (6-mer frequency, TF over GST control)"
same,binding signal,[11],"1.2 fold enrichment (6-mer frequency, TF over GST control)"
same,binding signal,[12],"1.18 fold enrichment (6-mer frequency, TF over GST control)"
same,binding signal,[13],"1.29 fold enrichment (6-mer frequency, TF over GST control)"
same,binding signal,[14],"1.24 fold enrichment (6-mer frequency, TF over GST control)"
same,binding signal,[15],"1.4 fold enrichment (6-mer frequency, TF over GST control)"
same,binding signal,[16],"1.27 fold enrichment (6-mer frequency, TF over GST control)"
same,binding signal,[17],"1.3 fold enrichment (6-mer frequency, TF over GST control)"
same,binding signal,[18],"1.06 fold enrichment (6-mer frequency, TF over GST control)"
same,binding signal,[19],"1.27 fold enrichment (6-mer frequency, TF over GST control)"

# From PMC7862700, “An all-to-all approach to the identification of sequence-specific readers for epigenetic DNA modifications on cytosine”
